ALOX12 inh: inhibitors of human 12S-lipoxygenase ALOX12; purified 12hLO, xylenol orange hydroperoxide absorbance; Potency, µM (series often up to 108 µM), for the others: at the top dose activity change, negative = inhibition, actives largely listed as inhibitors; AID 1671190; 580,000 tested, 1.1% active; P18054
Target sequence (P18054 whole entry, looked up): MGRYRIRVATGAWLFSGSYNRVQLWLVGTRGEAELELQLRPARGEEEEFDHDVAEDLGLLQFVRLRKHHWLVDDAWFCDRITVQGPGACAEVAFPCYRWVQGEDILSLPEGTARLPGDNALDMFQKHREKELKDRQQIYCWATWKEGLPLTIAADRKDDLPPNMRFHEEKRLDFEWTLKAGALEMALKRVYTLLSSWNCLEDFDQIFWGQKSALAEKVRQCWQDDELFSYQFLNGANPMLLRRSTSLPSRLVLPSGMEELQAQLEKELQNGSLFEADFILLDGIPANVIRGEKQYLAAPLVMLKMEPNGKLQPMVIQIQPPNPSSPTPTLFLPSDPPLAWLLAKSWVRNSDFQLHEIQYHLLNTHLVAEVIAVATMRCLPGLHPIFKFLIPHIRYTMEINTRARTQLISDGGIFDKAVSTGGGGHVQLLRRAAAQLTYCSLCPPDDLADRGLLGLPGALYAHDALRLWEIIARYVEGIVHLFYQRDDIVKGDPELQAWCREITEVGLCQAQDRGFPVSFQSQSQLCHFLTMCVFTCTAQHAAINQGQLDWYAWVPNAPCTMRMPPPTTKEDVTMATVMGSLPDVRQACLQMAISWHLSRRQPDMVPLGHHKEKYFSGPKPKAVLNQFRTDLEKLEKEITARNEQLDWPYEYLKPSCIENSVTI
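Purified human 12hLO at 150 nM in 25 mM Hepes, 0.01% Triton X-100, pH 7.0, preincubated 15 min at room temperature with compound. Reaction started with 40 uM arachidonic acid, 30 min at room temperature. Hydroperoxide measured by Fe-xylenol orange, 573/405 nm absorbance ratio.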
DT40 TDP1 CPT: growth inhibition of DT40 Tdp1-/-;hTDP1 cells with camptothecin (screen for TDP1 inhibitors); 420,000 tested, 12% active; chicken DT40 Tdp1-/-;hTDP1 cells + 20 nM CPT, ATP luminescence, 48 h; Potency, µM (titrated, usually from 46.2 µM), inactives show top-dose activity change, negative = growth inhibition, usual class: inhibitors; further: nearly all actives have a fitted effect of over 55% in size
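Chicken DT40 Tdp1-/- cells complemented with human TDP1, 400 cells/well, exposed to compounds plus 20 nM camptothecin for at least 48 h at 37 C; viability read as ATP content by CellTiter-Glo luminescence.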
TDP1 cell noCPT: qHTS for Inhibitors of human tyrosyl-DNA phosphodiesterase 1 (TDP1): qHTS in cells in absence of CPT; Potency, µM (series often up to 46.2 µM), for the others: at the top dose activity change, negative = growth inhibition, hits mostly inhibitors; DT40 Tdp1-/- hTDP1 cells, no CPT, ATP luminescence, 48 h; AID 686978, 2013; 420,000 tested, 15% active; further: nearly all actives have a fitted effect of over 55% in size
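Stably hTDP1-transfected Tdp1-null chicken DT40 cells were treated with library compounds minus camptothecin and grown for at least 48 hr at 37 °C, after which cellular ATP was quantified by luminescence.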
Gal4-VP16 FLuc: inhibits Gal4-VP16 luciferase reporter, ROR gamma counter-screen. Drosophila S2 Gal4-VP16 UAS-luciferase, luminescence, 20 h. Potency, µM (series often up to 53.6 µM), for the others: top-dose activity, negative = inhibition, actives largely listed as inhibitors. 310,000 tested, 3.5% active. AID 2546;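 further: Gal4-VP16 expression switched on by copper sulfate through the metallothionein promoter; nearly all actives have a fitted effect of over 50% in size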
ELG1 DNA repair: ELG1-dependent DNA repair inhibition; AID 504467; HEK293T ELG1-luciferase reporter, luminescence, 16 h; DNA damage induced by 5-fluorouridine; Potency, µM (series often up to 46.1 µM), inactives show at the highest dose activity change, negative = inhibition, actives largely listed as inhibitors; 330,000 tested, 2.3% active; further: nearly all actives have a fitted effect of over 55% in size
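Quantitative HTS, concentration-response format. 2,000 cells/well co-treated with 5-fluorouridine and compound, 16 hr in 5% CO2 at 37 °C; ONE-Glo luminescence read after 30 min.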
RORg inh: inhibitors of mouse ROR gamma transcriptional activity; Potency, µM (doses to about 53.6 µM), for inactives: at the top dose activity change, negative = inhibition, hits mostly inhibitors; AID 2551; Drosophila S2 Gal4-RORgamma UAS-luciferase reporter, 20 h; P51450; 310,000 tested, 5.4% active; further: nearly all actives have a fitted effect of over 60% in size
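In this cell-based reporter format, copper sulfate (700 uM final) drives Gal4–ROR gamma fusion expression from a metallothionein promoter in Drosophila Schneider cells; compounds preincubated 1 hr, reporter read after 20 hr at ambient temperature.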
* = called active by the depositor; i = inactive; ? = inconclusive; / = no result shown; [ ] = another dose, or the depositor's remark. Shown are actives, neighbours in structure and some others; about 15% of the full set was active somewhere. The call rests on the fitted dose curve; in most records, active means well fitted curve in the direction sought with a large enough effect; inconclusive means small, poorly fitted or top-dose-only effect, or another doubt; inactive means no such curve, though single readings can be large; an effect the other way counts as inactive or inconclusive. On the % scale 0 is the no-effect control and ±100 the full control effect; potency means the concentration at half of the fitted maximal effect.

SMILES	ALOX12 inh	DT40 TDP1 CPT	TDP1 cell noCPT	Gal4-VP16 FLuc	ELG1 DNA repair	RORg inh
CN(C)Cc1ccc(O)cc1	-26%	/	/	/	/	/
O=C(CN(C1CCCCC1)S(=O)(=O)c1ccccc1)NCC1CCCO1 (centres undefined)	6%	3%	-2%	1%	5%	2%
COc1ccccc1CNC(=O)c1ccc(CN2C(=O)NC3(CCOCC3)C2=O)cc1	11%	/	/	/	/	/
CCn1cc(C(=O)NC2CCCCCC2)c2cc(OC)c(OC)cc2c1=O	0%	?	?	/	13µM*	27%[0.365 µM]
CC(=O)N(C)c1ccc(N=Cc2c(O)ccc3ccccc23)cc1	-4%	-12%	-3%	?	?	11µM*
O=c1[nH]c2cc3c(cc2cc1CN(CCc1ccccc1)C(=S)NCCCN1CCOCC1)OCCO3	1%	?	21µM*	/	/	/
CCc1nc(N)nc(N)c1-c1ccc(Cl)c(N=[N+]=[N-])c1	?	5.2µM*	1.8µM*	/	/	/
Cc1[nH]c2ccccc2c1C(=O)CN1CCCCC1CCO (centres undefined)	-8%	?	16µM*	-3%	1%	-28%
Cc1cc(C)nc(NS(=O)(=O)c2ccc(NC(=O)c3cccs3)cc2)n1	0%	-1%	?	-15%	-16%	2%
CCOC(=O)c1cnc2c(OC)cccc2c1N1CCN(c2ccccn2)CC1	-9%	?	16µM*	-3%	?	12%
O=C(NCc1ccc(Cl)cc1)c1cccc(-c2ccc(S(=O)(=O)N3CCCCC3)cc2)c1	-8%	/	/	/	/	/
COCCn1c(C)cc(C(=O)COc2ccc(C)nc2[N+](=O)[O-])c1C	-6%	?	?	-14%	27%	-30%
CCN(CC)Cc1cnc2c(C(=O)N3CCCCCCC3)cnn2c1	32%	/	/	/	/	/
Cc1cccc(NC(=O)CSc2nc3c(c(=O)n2CCc2ccccc2)SCC3)c1	-3%	/	/	/	/	/
COc1ccc(C(CNC(=O)c2cc3c(s2)CCC(C)C3)N2CCOCC2)cc1 (centres undefined)	-4%	23µM*	?	/	-17%	/
Oc1c(Br)cc(C=Nc2ccc3nc(-c4ccccc4)[nH]c3c2)c(O)c1Br	-32%	16µM*	15µM*	-19%	?	-25%
CCOC1CCN(C(=O)c2cc(-c3ccncc3)nc3ccccc23)CC1	10%	/	/	/	/	/
Cc1nc2cc(C(=O)Nc3ccccc3N3CCCC3=O)ccc2n1-c1ccccc1	11%	/	/	/	/	/
Clc1ccc(-c2nc3ccccn3c2CN2CCCCC2)cc1	-4%	?	?	-5%	?	18µM*
NS(=O)(=O)c1ccc(N=Nc2c(O)ccc3ccccc23)cc1	-14%	-13%	?	-12%	-6%	28%
CN(C)C1=NC[C@H](Cc2ccccc2)N1CC1CCCCCC1	21%	5.8µM*	15µM*	/	-13%	/
O=C(Cc1ccccc1)N1CCCC(c2nn(-c3ccc(Cl)cc3)c(=O)[nH]2)C1 (centres undefined)	32µM*	/	/	/	/	/
Cc1cc(C)cc(NC(=O)CN2C(=O)CCc3cc(S(=O)(=O)N4CCCCC4)ccc32)c1	-3%	16µM*	?	/	/	/
COc1ccc(NC(=O)Nc2cccc(C(F)(F)F)c2)cn1	-11%	?	21µM*	5%	?	28%
COc1ccc(CCNC(=O)CCc2c(C)nc3cc(-c4ccccc4)nn3c2C)cc1OC	-19%	16µM*	26µM*	/	/	/
SMILES	ALOX12 inh	DT40 TDP1 CPT	TDP1 cell noCPT	Gal4-VP16 FLuc	ELG1 DNA repair	RORg inh
Cc1ccc(S(=O)(=O)Nc2c(O)ccc3ccccc23)cc1	/	?	-29%	/	/	/
Cc1cc(OC2CN([S+](=O)([O-])c3ccc(C(F)(F)F)cc3)C2)ccc1F	70%	/	/	/	/	/
CC1(C(=O)NS(C)(=O)=O)CCN1C(=O)Cc1ccc(-c2ccccc2)cc1 (centres undefined)	?	-11%	-4%	/	/	/
CCOc1ccc(C(=O)/C=C/c2cn(CN3CCN(C)CC3)c3ccccc23)cc1	-21%	-20%	?	?	?	-18%
C#CCNC(=O)c1ccccc1NC(=O)c1cccc2cccnc12	-3%	/	/	/	/	/
COc1ccc(-c2cn3cccnc3n2)cc1NC(=O)Nc1ccc(Cl)cc1	?	?	16µM*	/	/	/
O=C(N/N=C/c1c[nH]c2ccc(Br)cc12)c1ccn(Cc2ccc(Cl)cc2Cl)n1	-8%	?	21µM*	-5%	-15%	3%
N#Cc1ccc(CN2CCCc3cc(F)cc(F)c32)cc1	-9%	/	/	/	/	/
CC1CCc2c(sc3nc(CN4CCOCC4)nc(NS(=O)(=O)c4cccc([N+](=O)[O-])c4)c23)C1 (centres undefined)	2%	-8%	5%	6%	?	?
CC(C)c1ccc2[nH]c(O)c(N=NC(=S)NCCc3ccccc3)c2c1	-18%	18µM*	8.2µM*	2.2µM*	?	2µM*
Cc1c(C(=O)NCc2cccs2)oc2ccc(Br)cc12	-15%	6%	-17%	-8%	?	37%
CCN(CC)CCCNC(=O)/C=C/C(=O)O	471%	18µM*	21µM*	-11%	0%	14%
COc1cc(/C=C2\SC(c3ccc(C)cc3)=NC2=O)cc(OC)c1OC	/	-5%	-29%	12%[0.365 µM]	12%	6%
COCCn1c(C)c(C)c(S(=O)(=O)c2ccccc2)c1N	?	-24%	1%	-3%	12%	22%
Cc1ccc(C(=O)Nc2nnc(S(=O)(=O)N3c4ccccc4CC3C)s2)cc1 (centres undefined)	-13%	?	23µM*	/	/	/
COc1ccc(CCNC(=O)C2CCN(C(=O)c3ccccc3C)CC2)cc1	0%	?	18µM*	-2%	-9%	36%
CCOc1ccccc1NC(=S)Nn1cnnc1	?	?	?	-15%	-1%	-34%
O=C(NN1CCOCC1)c1cc(-c2ccc(Br)cc2)nc2ccccc12	-7%	?	7.3µM*	3%	-7%	15%
O=C(Nc1ccc(N2CCCC2)cc1)c1cc(Cl)ccc1Cl	?	23µM*	23µM*	4%	-1%	-16%[1.91 µM]
O=C(CN1CCN(CC(=O)N2CCCCCC2)CC1)NCCc1c[nH]c2ccccc12	15%	/	/	/	/	/
Fc1ccccc1COc1ccc(Cl)cc1CNn1cnnc1	29%	/	/	/	/	/
O=C1CCCC2=C1C1(CCCCC1)N=C(Nc1nc3ccccc3s1)N2	-4%	18µM*	?	-10%	/	6%
